Consider 11 compounds from PubChem BioAssay (NCI).

Test in all cases: NCI-60 one-dose screen, 48 h (100 = growth as untreated, 0 = no growth, -100 = all killed)
One experiment concerns NCI-H23 lung. The conditions noted are these: 10 µM unless noted.
For a further experiment, the system named is NCI-H226 lung. The conditions noted are these: 10 µM unless noted.
The test system of the next experiment is NCI-H322M lung. The conditions noted are these: 10 µM unless noted.
For the next experiment, the system named is HOP-62 NSCLC. The conditions noted are these: 10 µM unless noted.
A further experiment relates to NCI-H460 lung. The conditions noted are these: 10 µM unless noted.
A further experiment concerns HOP-92 NSCLC. The conditions noted are these: 10 µM unless noted.
The test system of the next experiment is NCI-H522 lung. The conditions noted are these: 10 µM.
The test system of the next experiment is 786-0 renal. The conditions noted are these: 10 µM unless noted.
In a further experiment the test system is COLO 205 colon. The conditions noted are these: 10 µM unless noted.
In a further experiment the test system is K-562 leukemia. The conditions noted are these: 10 µM unless noted.
A further experiment relates to MALME-3M melanoma. The conditions noted are these: 10 µM unless noted.
The subject of the next experiment is MDA-MB-231 breast. The conditions noted are these: 10 µM unless noted.
For another experiment, the system named is SF-268 CNS. The conditions noted are these: 10 µM unless noted.
The next experiment deals with SF-295 CNS. The conditions noted are these: 10 µM unless noted.
Another experiment has as its system SF-539 CNS. The conditions noted are these: 10 µM unless noted.
The next experiment deals with UACC-257 melanoma. The conditions noted are these: 10 µM unless noted.
The next experiment has as its system M14 melanoma. The conditions noted are these: 10 µM unless noted.
The next experiment concerns DU-145 prostate. The conditions noted are these: 10 µM unless noted.
The test system of a further experiment is RXF 393 renal. The conditions noted are these: 10 µM unless noted.

About 83,000 compounds went through this panel and 20% of them were active in at least one assay; those are over-represented in the sample as a whole.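 The test compound was applied at a single concentration to cells in 96-well plates for 48 hours, and percent growth was recorded.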 Values without a mark were called inactive. Calls of active or inactive are those of the source. Rule for the calls: active = growth percent below 10; inactive = the rest.

On to `COc1ccc(C(=O)COc2cccc(/C=C3\COc4ccc5ccccc5c4C3=O)c2)cc1`, for which the growth in the experiment with NCI-H23 lung is 59.5%; in the experiment with NCI-H226 lung, 72.7%; in the experiment on NCI-H322M lung, 147%; in the experiment on HOP-62 NSCLC, 96.5%; in the experiment on NCI-H460 lung, 62%; in the experiment on HOP-92 NSCLC it was 33.8%. The growth in the experiment with NCI-H522 lung was 44.1%; in the experiment on 786-0 renal, 83%; in the experiment with COLO 205 colon it was 123%; in the experiment on K-562 leukemia, 47.8%; in the experiment on MALME-3M melanoma, 72%; in the experiment with MDA-MB-231 breast it was 53.7%. For the same compound, the growth with SF-268 CNS was 83.8%; in the experiment with SF-295 CNS, 107%; with SF-539 CNS it was 16%; with UACC-257 melanoma it was 79.4%; with M14 melanoma, 91.2%.

On to `C[C@H]1C(=O)N2c3ccccc3[C@@]3(O)C[C@@H](n4cnc5ccccc5c4=O)C(=O)N1[C@@H]23`, for which the growth in the experiment on NCI-H23 lung was 106%; in the experiment on NCI-H226 lung it was 98.1%; in the experiment with NCI-H322M lung it was 109%; in the experiment on HOP-62 NSCLC, 97.4%; with NCI-H460 lung, 107%; in the experiment with HOP-92 NSCLC it was 102%. Besides, the growth in the experiment with NCI-H522 lung is 92.5%; with 786-0 renal, 102%; in the experiment on COLO 205 colon, 110%; in the experiment with DU-145 prostate it was 123%; in the experiment with K-562 leukemia, 99.2%; in the experiment on MALME-3M melanoma, 107%. In addition, the growth is 110% in the experiment with MDA-MB-231 breast; 112% in the experiment on SF-268 CNS; 130% in the experiment with SF-295 CNS; 101% with SF-539 CNS; 66.8% with UACC-257 melanoma; 108% in the experiment with M14 melanoma.

In the case of `Cc1cn(C(C=O)OC(C=O)CO)c(=O)[nH]c1=O` (centres undefined), the growth is 107% with NCI-H23 lung; 105% in the experiment with NCI-H226 lung; 106% in the experiment with NCI-H322M lung; 102% in the experiment on HOP-62 NSCLC; 105% with NCI-H460 lung; 104% with HOP-92 NSCLC. Moreover, the growth is 98% with NCI-H522 lung; 107% with 786-0 renal; 109% with COLO 205 colon; 108% with DU-145 prostate; 104% in the experiment with K-562 leukemia; 98.8% in the experiment with MALME-3M melanoma. Also, the growth in the experiment on MDA-MB-231 breast is 108%; in the experiment on SF-268 CNS it was 113%; with SF-295 CNS, 102%; in the experiment with SF-539 CNS it was 104%; in the experiment with UACC-257 melanoma, 88%; in the experiment with M14 melanoma, 108%.

Consider `CC(=O)O[C@H]1CC[C@@]2(C)C(=CC[C@@H]3[C@@H]2CC[C@]2(C)C(c4cccnc4)=CC[C@@H]32)C1`, for which the growth is 66.6% with NCI-H23 lung; 64.1% in the experiment on NCI-H226 lung; 95.6% with NCI-H322M lung; 75.7% with HOP-62 NSCLC; 68.2% in the experiment on NCI-H460 lung; 79.4% with HOP-92 NSCLC. The growth is 38.3% in the experiment on NCI-H522 lung; 13.6% in the experiment with 786-0 renal; 81.8% in the experiment on COLO 205 colon; 94.9% with DU-145 prostate; 72.6% with MALME-3M melanoma; 86.3% with MDA-MB-231 breast. The growth with SF-268 CNS was 76.4%; in the experiment with SF-295 CNS, 43.3%; in the experiment with SF-539 CNS, 28.7%; with M14 melanoma it was 72.7%.

For `O=[N+]([O-])c1cc([N+](=O)[O-])c(N2CCCC2)cc1NN=C(c1ccc(O)cc1)c1ccc(O)cc1`, the growth in the experiment with NCI-H23 lung is 9.44% (active); with NCI-H226 lung, 94.8%; in the experiment with NCI-H322M lung it was 91.7%; with HOP-62 NSCLC it was 23.3%; in the experiment on NCI-H460 lung, 9.13% (active); in the experiment with HOP-92 NSCLC, 87.7%. In addition, the growth was -42% (active) with NCI-H522 lung; 0.661% (active) in the experiment on 786-0 renal; 30.6% in the experiment with COLO 205 colon; 95.8% with DU-145 prostate; 140% with MALME-3M melanoma; 93.6% in the experiment on MDA-MB-231 breast. Moreover, the growth in the experiment on RXF 393 renal is -22.2% (active); in the experiment with SF-268 CNS, 77.3%; in the experiment with SF-295 CNS it was 79.6%; with SF-539 CNS, 61.9%; in the experiment with M14 melanoma, 7.88% (active).

With `O=C(NCCCl)NCCN1c2nc3ccccc3cc2Sc2cc3ccccc3nc21`, the growth with NCI-H23 lung is 39.1%; in the experiment with NCI-H226 lung, 63.5%; in the experiment on NCI-H322M lung, 107%; with HOP-62 NSCLC it was 51.7%; in the experiment on NCI-H460 lung, 26%; in the experiment with HOP-92 NSCLC it was -5.57% (active). Also, the growth was 55.4% in the experiment with NCI-H522 lung; 57.9% with 786-0 renal; 73.8% in the experiment with COLO 205 colon; 21.5% with K-562 leukemia; 60.4% in the experiment with MALME-3M melanoma; 39.5% with MDA-MB-231 breast. In addition, the growth in the experiment with SF-268 CNS was 44.2%; in the experiment with SF-295 CNS, 409%; in the experiment with SF-539 CNS, 38.3%; in the experiment on UACC-257 melanoma, 65.8%; in the experiment with M14 melanoma it was 69.2%.

Take `O=C(O)C1CCN(S(=O)(=O)c2ccc(-c3ccccc3)cc2)CC1`: the growth with NCI-H23 lung is 98.3%; in the experiment on NCI-H226 lung, 90.6%; in the experiment with NCI-H322M lung, 124%; in the experiment with HOP-62 NSCLC it was 112%; with NCI-H460 lung it was 112%; in the experiment with HOP-92 NSCLC, 90.8%. The growth was 92.9% in the experiment with NCI-H522 lung; 103% in the experiment on 786-0 renal; 111% with COLO 205 colon; 114% with DU-145 prostate; 109% in the experiment with K-562 leukemia; 127% in the experiment on MALME-3M melanoma. For the same compound, the growth is 98.7% in the experiment on MDA-MB-231 breast; 108% in the experiment on SF-268 CNS; 192% in the experiment with SF-295 CNS; 109% with SF-539 CNS; 56.2% in the experiment with UACC-257 melanoma; 109% in the experiment with M14 melanoma.

With `COCCCNS(=O)(=O)c1ncnc2nc[nH]c12`, the growth with NCI-H23 lung is 96.4%; in the experiment on NCI-H226 lung it was 134%; in the experiment on NCI-H322M lung it was 119%; in the experiment with HOP-62 NSCLC, 93.4%; with NCI-H460 lung it was 105%; in the experiment with HOP-92 NSCLC it was 120%. Further, the growth with NCI-H522 lung was 119%; with 786-0 renal, 98.9%; in the experiment on COLO 205 colon it was 112%; with DU-145 prostate it was 98.5%; in the experiment with K-562 leukemia it was 109%; in the experiment with MALME-3M melanoma, 107%. Further, the growth is 124% in the experiment with MDA-MB-231 breast; 106% in the experiment with SF-268 CNS; 129% in the experiment on SF-295 CNS; 99.1% in the experiment on SF-539 CNS; 92.6% in the experiment on M14 melanoma.

Turning to `Cc1ccc(S(=O)(=O)N2CCN(C(=O)CSc3nc4ccc(C)cc4[nH]3)CC2)cc1`, the growth was 105% in the experiment on NCI-H23 lung; 91.3% with NCI-H226 lung; 116% in the experiment on NCI-H322M lung; 106% with HOP-62 NSCLC; 110% in the experiment on NCI-H460 lung; 96.6% in the experiment with HOP-92 NSCLC. Moreover, the growth in the experiment on NCI-H522 lung is 97.2%; with 786-0 renal, 107%; in the experiment on COLO 205 colon it was 143%; in the experiment on DU-145 prostate, 109%; in the experiment on K-562 leukemia, 74.8%; in the experiment with MALME-3M melanoma, 126%. Further, the growth is 92.3% in the experiment on MDA-MB-231 breast; 101% in the experiment on SF-268 CNS; 159% in the experiment on SF-295 CNS; 110% in the experiment on SF-539 CNS; 63.4% with UACC-257 melanoma; 101% with M14 melanoma.

For the compound `O=Nc1c2cccnc2n2nnc3ccc(Cl)cc3c12`, the growth with NCI-H23 lung was 66.4%; with NCI-H226 lung, 85.9%; with NCI-H322M lung, 107%; in the experiment on HOP-62 NSCLC it was 115%; with NCI-H460 lung, 27.7%; in the experiment with HOP-92 NSCLC, -40.5% (active). In addition, the growth is -71.5% (active) in the experiment on NCI-H522 lung; 59% in the experiment on 786-0 renal; -5.58% (active) in the experiment on COLO 205 colon; -10.6% (active) with DU-145 prostate; 23.7% with MALME-3M melanoma; 13.9% with MDA-MB-231 breast. The growth is 48.7% in the experiment with SF-268 CNS; 90.3% with SF-295 CNS; 91.4% in the experiment on SF-539 CNS; 28.6% in the experiment on UACC-257 melanoma; 81.5% in the experiment on M14 melanoma.

Turning to `Oc1ccccc1/C=N/N1CCCCCC1`, the growth is 101% with NCI-H23 lung; 91.5% in the experiment on NCI-H226 lung; 108% with NCI-H322M lung; 109% in the experiment on HOP-62 NSCLC; 127% in the experiment with NCI-H460 lung; 50.4% with HOP-92 NSCLC. The growth in the experiment with NCI-H522 lung is 104%; with 786-0 renal, 110%; in the experiment with COLO 205 colon, 122%; in the experiment on DU-145 prostate, 108%; with MDA-MB-231 breast it was 96.1%; in the experiment on RXF 393 renal, 101%. Further, the growth in the experiment with SF-268 CNS was 99.9%; in the experiment on SF-539 CNS, 113%; with UACC-257 melanoma, 129%; with M14 melanoma it was 118%.
